# Laboratory results taken from PubChem BioAssay (Tox21).
# Records with an inconclusive call do not appear. Where a call stands in place of a potency, no number is given. Calls of active or inactive are those of the source. The call rests on the fitted dose curve; in most records, active means well fitted cell-killing curve with a large enough effect in the repeat runs; inconclusive means weak or mixed curves, or effect the other way; inactive means flat fitted curve, though single readings scatter.
# Assay: cAMP Responsive Elements (CRE) small molecule antagonists, cell-based qHTS assay: qHTS cell viability counter screen (AID 2060913); further: nearly all actives have a fitted effect of over 40% in size
# Details: CRE-bla HEK293T viability, CellTiter-Glo luminescence, 5 h; series mostly up to 92.4 µM
# Excerpt: U.S. Tox21 Program National Center for Advancing Translational Sciences [NCATS] Division of Preclinical Innovation [DPI] U.S. Environmental Protection Agency [EPA] National Institutes of Environmental Health Sciences [NIEHS] National Toxicology Program [NTP] U.S. Food and Drug Administration [FDA] Tox21 Assay Overview: CREB (cyclic-AMP Responsive Element Binding Protein) is a cellular transcription factor. It binds to certain DNA sequences called cAMP Responsive Elements (CRE) and regulates the transcription of the genes. […] This cell line can be used to find agonists/antagonists of the cyclic AMP signaling pathway. The activation of the report gene under culture conditions can be detected by fluorescence intensity. This cell line has been used to screen the Tox21 10K compound library to identify agonists that induce oxidative stress. The cytotoxicity of the Tox21 compound library against the CRE-bla cell line was tested in parallel by measuring the cell viability using CellTiter-Glo assay (Promega, Madison, WI) in the same wells.
# Tox21 Assay Protocol Summary: CRE-bla Hek 293T cells were suspended in assay medium (DMEM containing 10% dialyzed FBS, 0.1 mM NEAA, 1 mM sodium pyruvate and 25 mM HEPES) and dispensed at 2,000 cells/4 uL /well into 1536-well black wall/clear bottom plates using a Multidrop Combi (ThermoFisher Scientific, Waltham, MA) dispenser. After the assay plates were incubated at 37 C/5% CO2 for 18 hrs, 23 nL of compounds dissolved in DMSO, positive controls or DMSO only was transferred to the assay plate by a pintool workstation (Kalypsys, San Diego, CA), followed by addition of 1 uL of 1.25uM NKH477 (0.25 uM as final concentration) in assay medium using a Flying Reagent Dispenser (Aurora Discovery, San Diego, CA). The plates were incubated at 37 C and 5% CO2 for 3 hrs. Then 1 uL of LiveBLAzer B/G FRET substrate (Invitrogen, Carlsbad, CA) was added to each well using Bioraptr Flying Reagent Dispenser (FRD, Aurora Discovery, San Diego, CA). The plates were incubated at room temperature for 2 h, then fluorescence intensities were measured using an Envision plate reader (PerkinElmer, Shelton, CT) at Excitation 405nm, Emission 460nm and 530nm. The % activity was determined from the ratio of 460nm/530nm. For cell viability readout that measures cytotoxicity, 4 uL /well of CellTiter-Glo reagent was added into the assay plates using Bioraptr FRD. After 30 min incubation at room temperature, the luminescence intensity in the assay plates was measured using a ViewLux (PerkinElmer, Shelton, CT) plate reader.
Structure (SMILES),Potency,"viability change, negative = cytotoxic"
CCCCOC(=O)CO,inactive,–
Oc1ccc2ccccc2c1,inactive,–
CCOC(=O)c1ccccc1C,inactive,–
CCCCCCCC/C=C\CCCCCCCC(=O)OCCOC(=O)CCCCCCC/C=C\CCCCCCCC,inactive,–
C/C(CC(C)C)=N\O,inactive,–
CC(C)(C)C(=O)C(Oc1ccc(Cl)cc1)n1ccnc1 (stereo not given),inactive,–
C[C@@H]1CN(c2c(F)c(N)c3c(=O)c(C(=O)O)cn(C4CC4)c3c2F)C[C@H](C)N1,–,-4.19% [at 18.9 µM] (inactive)
CCC1CCCCC1,inactive,–
O=C(O)c1cccc(C(=O)O)n1,inactive,–
CC(=O)SCC(CC(=O)c1ccc(C)cc1)C(=O)O (stereo not given),inactive,–
OCc1ccccc1,inactive,–
COc1cccc(O)c1,inactive,–
Oc1ccc2c(c1)-c1ccccc1C2,inactive,–
CC(C)NNC(=O)c1ccncc1,inactive,–
O=C(Cl)c1ccc(F)c(Cl)c1,inactive,–
CCCOc1ccccc1-c1nc2n[nH]nc2c(=O)[nH]1,inactive,–
CCc1ccc(O)c(OC)c1,inactive,–
Clc1ccc(Cl)c(Cl)c1Cl,inactive,–
Cc1cccc2nccnc12,inactive,–
FC(F)(F)/C(=N\OCC1OCCO1)c1ccc(Cl)cc1,inactive,–

Structure (SMILES),Potency,"viability change, negative = cytotoxic"
COc1cc(C(C)C)ccc1C,–,0.655% [at 18.9 µM] (inactive)
O=S(=O)(O)c1cc(O)c2ccc(Nc3ccccc3)cc2c1,inactive,–
CNCCCCOc1ccccc1Cc1ccccc1,inactive,–
COc1cc2c(N3CCN(C(=O)Nc4ccc(OC(C)C)cc4)CC3)ncnc2cc1OCCCN1CCCCC1,inactive,–
CCc1cccc(CC)c1N(COC)C(=O)CS(=O)(=O)O,inactive,–
NC(=O)NNC(N)=O,inactive,–
O=C(O)CCSSCCC(=O)O,inactive,–
CCOc1ccc(C(=O)OCCN(CC)CC)cc1,inactive,–
CC(C)N=C=NC(C)C,inactive,–
C[C@]12CC[C@@H]3c4ccc(O)cc4CC[C@H]3[C@@H]1CC[C@H]2O,inactive,–
O=C(O)c1ccccc1Nc1cc(Cl)ccc1C(=O)O,–,-0.998% [at 18.9 µM] (inactive)
O=S(=O)(O)c1ccc(Cl)cc1,inactive,–
CC(=O)Nc1ccc2c(c1)Cc1cc(NC(C)=O)ccc1-2,inactive,–
O=C(/C=C/c1ccc(O)c(O)c1)O[C@@H]1C[C@](O)(C(=O)O)C[C@@H](O)[C@H]1O,inactive,–
NC1CCN(c2cccc(Cl)n2)CC1,inactive,–
C[n+]1ccn(CCO)c1,inactive,–
CCCC(=O)O[C@]1(C(=O)COC(=O)CC)CC[C@H]2[C@@H]3CCC4=CC(=O)CC[C@]4(C)[C@H]3[C@@H](O)C[C@@]21C,–,9.89% [at 18.9 µM] (inactive)
CCCS(=O)c1ccc2nc(NC(=O)OC)[nH]c2c1 (stereo not given),inactive,–
CC(C)OC(=O)OCOP(=O)(CO[C@H](C)Cn1cnc2c(N)ncnc21)OCOC(=O)OC(C)C,inactive,–
C/C(=N\O)c1ccc(OCC(=O)N2CCCCC2)cc1,inactive,–
